RN4220 kill – S. aureus RN4220 growth inhibition; 330,000 tested, 0.33% active; AID 1259311; inhibition, % (test concentration not listed); OD600, 16 h; in the data active = inhibition above about 85%;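 also: plate controls were untreated cells for no effect and reference antibiotic for full effect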
Mtb hypoxia inh – Mtb hypoxia fluorescent reporter inhibition | M. tuberculosis hypoxia-regulated fluorescent reporter, fluorescence | fluorescence inhibition, % (no concentration beside the values) | 300,000 tested, 0.1% active; in the data active = fluorescence inhibition mostly above about 23%, no sharp cut-off; inactive = mostly below about 17%
PfHsp40 rescue – rescue of PfHsp40-mediated yeast toxicity | S. cerevisiae expressing PfHsp40, growth rescue, ATP luminescence | growth rescue, % at 12.5 µM | 340,000 tested, 0.68% active | AID 504582; in the data active = growth rescue above about 28%, passing the limit was not always enough;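 also: yeast W303a lacking pdr1 and pdr3 grown in galactose medium; growth measured after three days at 30 °C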
ugtP null kill – kills S. aureus RN4220 lacking UgtP. S. aureus RN4220 ugtP deletion, OD600 growth, 16 h. growth inhibition, % (test concentration not listed). 330,000 tested, 0.54% active. AID 1259309; in the data active = growth inhibition above about 68%;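 also: plate controls were untreated wells for no effect and antibiotic for full effect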
MazF activator – increases E. coli MazEF RNase cleavage of RNA. AID 504720. 350,000 tested, 0.32% active. activation, % at 20 µM. FAM/BHQ RNA-DNA oligo cleavage fluorescence, 5 h; in the data active = activation above about 50%
TcdB inh – TcdB glycohydrolase inhibition; inhibition, % at 9.99 µM; P18177; 350,000 tested, 0.24% active; TcdB glycohydrolase enzymatic assay, plate reader; in the data active = inhibition above about 10%
* marks the source's active call; other numbers are inactive results; ? = inconclusive; . = not tested or not shown; + = active, no number. Shown are actives, neighbours in structure and some others; about 1.3% of the full set was active somewhere.

SMILES | RN4220 kill | Mtb hypoxia inh | PfHsp40 rescue | ugtP null kill | MazF activator | TcdB inh
C=CCC(CC(=O)N(CCO)Cc1ccccc1)C(=O)NCC(OC(=O)C(CC=C)Cc1ccc(F)cc1)c1ccccc1 (configuration not stated) | -8 | 5 | . | 9 | . | .
O=C(Oc1ccc(C=NNC(=O)c2ccccn2)cc1)c1cccc(Br)c1 | 5 | 8 | . | -4 | . | .
COc1ccccc1-c1cn[nH]c1-c1ccc(OCc2ccc(F)cc2)cc1O | -7 | 7 | 0 | 2 | -6 | 0
Clc1ccc(OCCCn2ccnc2)c(Br)c1 | -1 | . | 1 | -3 | 6 | .
COC(=O)CCCC1=CC2=C(c3ccccc3)C(=O)C(C)(OC(=O)C3CCCC3)C(=O)C2=CN1CCc1c[nH]c2ccccc12 (configuration not stated) | 6 | 4 | -1 | -5 | 54* | 0
CCCCOC(=O)Cn1c2ccc(OC)cc2c2nc3ccccc3nc21 | 6 | 2 | 1 | -3 | 215* | .
CC1=CC(=O)C(C(C)C)=C/C1=N/OS(=O)(=O)c1ccccc1 | . | . | 346* | . | -3 | 0
COc1ccc(CC2CN3C(=NCC3Cc3ccccc3)N2CCNC(=O)c2ccc(C)c(Br)c2)cc1 (configuration not stated) | 14 | 16 | . | 10 | . | .
COc1ccc(C2=NS(=O)(=O)N(C)C(C(=O)NCc3ccc4c(c3)OCO4)=C2)cc1 | 5 | 1 | 0 | -8 | 0 | 100*
COC(=O)COc1ccccc1C(N)=O | 1 | 5 | -2 | -1 | 5 | 2
COC(=O)c1nnn(CC(=O)Nc2cccc(OC)c2)c1C(=O)OC | 4 | . | 80* | 1 | 1 | .
COC(=O)c1cc(CNC(=O)c2ccc(O)c(Cl)c2)ccc1OC | -2 | 3 | -1 | 3 | -7 | -3
CC1(C)CC(=O)C2=C(C1)OC(N=CN1CCOCC1)=C(C#N)C2c1ccccc1 (configuration not stated) | 6 | 0 | . | 0 | . | .
Cc1ccc(C(C)C)c(OCC(=O)c2c(O)c3ccccc3oc2=O)c1 | 86* | 14 | 3 | 86* | -4 | .
Cn1cc(Cl)c(C(=O)NN=Cc2ccc3c4c(cccc24)CC3)n1 | -3 | 1 | . | -3 | . | .
CC(=O)N1[C@@H]2CN(C(=O)c3ccccc3)c3ccccc3[C@@H]2[C@@H]1CO | . | . | . | . | . | 0
COc1ccc(C=O)cc1OS(=O)(=O)c1ccc(NC(C)=O)cc1 | 0 | 7 | 42* | -4 | 7 | 1
CC1CCC(C(C)C)C(OC(=O)C[n+]2cc(-c3ccc(Cl)cc3)n3c2CCC3)C1 (configuration not stated) | 101* | . | 0 | 101* | 23 | 0
CC(C)(C)c1cc(NCc2ccccn2)n2ncc(-c3ccc(Cl)cc3)c2n1 | -14 | 7 | -1 | -1 | -4 | -8
COc1ccc(/C=N/Nc2cc(C)nc(-n3nc(C)cc3C)n2)c(OC)c1 | . | . | 178* | . | -4 | 2
O=C(O)c1ccc(N/N=C/C2=C(N3CCOCC3)C(=C\c3ccccc3)/CC2)cc1 | . | . | 273* | . | 1 | -2
C[C@H](CO)N1C[C@H](C)[C@H](CN(C)Cc2cccnc2)Oc2cc(C#CCN(C)C)ccc2S1(=O)=O | . | . | . | . | . | 0
O=C(Nc1ncc([N+](=O)[O-])s1)c1ccc2c(c1)OCO2 | . | . | -4 | . | -6 | 2
CN1CCN(C(=O)C[C@@H]2C[C@H]3c4cc(NC(=O)Cc5ccncc5)ccc4O[C@H]3[C@@H](CO)O2)CC1 | . | . | . | . | . | -2
CC(O)[C@H]1CN=C(N)N1CCc1cc(C(F)(F)F)cc(C(F)(F)F)c1 (some centres not stated) | . | . | -1 | . | 6 | 1
SMILES | RN4220 kill | Mtb hypoxia inh | PfHsp40 rescue | ugtP null kill | MazF activator | TcdB inh
CCCOc1ccc(C(=O)ON=C(CC)c2ccc(C)cc2)cc1 | -2 | 6 | . | 93* | . | .
C=CCn1c(-c2cc(-c3ccc(C)cc3)nc3ccccc23)n[nH]c1=S | 3 | -20 | 414* | -3 | -4 | 3
CCc1ccc([C@@H]2CC=C(C(=O)O)[C@H](c3cccc(Cl)c3)N2S(=O)(=O)c2ccc(C)cc2)cc1 | . | . | 156* | . | -2 | 2
COC(=O)Cn1c(=NC(=O)c2ccc(Cl)s2)sc2cc(C)ccc21 | 1 | -5 | 0 | 3 | -15 | .
C=C1CCC2C(OC(=O)[C@]2(O)CO)C2C(=C)C(O)CC12 (some centres not stated) | 6 | 18 | . | 12 | . | .
CCNC(=O)CN(c1ccc(Oc2ccccc2)cc1)S(=O)(=O)c1ccccc1 | 1 | -3 | 60* | -2 | -2 | 0
Cc1ccc(C(=O)COC(=O)c2cccc(NC(=O)c3ccc([N+](=O)[O-])cc3[N+](=O)[O-])c2)cc1 | -3 | 41* | 0 | -14 | 11 | .
CCOC(=O)/C=C(\C)Sc1cc(O)c2ccccc2c1O | 97* | 12 | ? | 93* | -10 | 0
C=CCC[C@@H](Cc1ccc(F)cc1)C(=O)OC[C@H](Cc1c[nH]c2ccccc12)NC(=O)[C@@H](CC=C)CC(=O)NCCO | . | . | 33* | . | 9 | 1
Cc1ccc(CCNC(=O)c2coc3nc4ccccc4nc23)cc1 | 13 | -3 | 0 | 12 | 90* | .
Cn1c(=O)cc(OCC(=O)N2CCN(c3cccc(C(F)(F)F)c3)CC2)c2ccccc21 | 3 | -5 | 48* | 0 | -5 | .
CCOc1cc(C=NO)ccc1OCc1ccc([N+](=O)[O-])cc1 | 7 | -6 | . | 9 | . | .
Cc1ccsc1C(=O)N1CCCC(CCC(=O)NCc2ccccc2F)C1 (configuration not stated) | 2 | 5 | 37* | 0 | 6 | -2
COC(=O)NN=Cc1cc(Cl)c(OCc2ccccc2F)c(OC)c1 | 7 | -2 | . | -10 | . | .
O=C(Nc1ccc2nn(-c3ccccc3)nc2c1)c1cccnc1 | -2 | . | 115* | -4 | -1 | .
C[C@@H]1CN([C@H](C)CO)C(=O)c2cc(C#CCN(C)C)cnc2O[C@H]1CN(C)S(C)(=O)=O | . | . | . | . | . | -1
COc1ccc(C(=O)Nc2c(-c3cccs3)c(=O)c3ccccc3n2C)cc1 | 3 | 3 | 0 | 1 | -5 | 11*
CN1CCc2c(sc3c2c(=O)n(-c2ccc(Cl)cc2)c2nncn32)C1 | 2 | 4 | 0 | 2 | 10 | .
Cc1ccc(-c2nnc(-c3ccccc3)c(-c3ccccc3)n2)cc1 | -8 | 23 | 2 | 92* | -11 | 0
CCOc1cccc(C=NN2CCN(c3ccc(Cl)cc3)CC2)c1O | 12 | 5 | . | -15 | . | .
Cc1cccc(C(=O)NC(=S)NNC(=O)c2ccccc2Cl)c1 | 51 | -4 | 64* | 18 | 9 | 6
CCC(=O)Nc1ccc2c(c1)OC[C@@H](C)N(C(=O)c1ccc(F)cc1)C[C@H](C)[C@H](OC)CN(C)C2=O | . | . | . | . | . | 0
CC(=O)NC[C@H]1[C@@H](c2ccc(C#C[C@@H](C)O)cc2)[C@@H](CO)N1Cc1ccccn1 | . | . | . | . | . | 1
CC(C)Cn1c(SC(C)C(=O)Nc2ccc(N3CCOCC3)cc2)nc2ccccc21 (configuration not stated) | 0 | -3 | 0 | 14 | 2 | 1
O=C(c1ccc(C(=O)N2CCCc3ccccc32)s1)N1CCCc2ccccc21 | 2 | 8 | 51* | -10 | -2 | .
CSc1ncccc1C(=O)OCC(=O)c1ccc[nH]1 | 1 | 22* | -1 | 1 | -3 | 0
Cc1cccc(C)c1NC(=O)COC(=O)c1ccc([N+](=O)[O-])o1 | 5 | 21 | 32* | 22 | 5 | 2
COc1ccc(CSCC(=O)NN=Cc2ccc(OCC(=O)NCc3ccco3)cc2)cc1 | -11 | 17 | . | -7 | . | .
C#CCNC(=O)C1=CC(c2coc3ccccc3c2=O)CC(OCCCCO)O1 (configuration not stated) | 7 | -4 | . | 11 | . | .

Screening data as filed in PubChem.
